# Experimental data as given in publication PMC4336329 (PLoS ONE, 2015).
# Among all 310,000 compounds or so, about 14,000 (4.5%) showed an effect of 50% or more. Effects have a minus sign here. This excerpt belongs to a sample that is enriched for strong results.
# Molecular target: human ether-à-go-go-related gene (hERG) potassium channel (human, UniProt Q12809)
# Experiment: primary screen, population patch clamp on CHO cells stably expressing hERG; higher = less effect of the substance
# 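Note: peak tail current of the secondary pulse compared with the same well before compound.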
# Sequence of human ether-à-go-go-related gene (hERG) potassium channel (Q12809 whole entry, looked up): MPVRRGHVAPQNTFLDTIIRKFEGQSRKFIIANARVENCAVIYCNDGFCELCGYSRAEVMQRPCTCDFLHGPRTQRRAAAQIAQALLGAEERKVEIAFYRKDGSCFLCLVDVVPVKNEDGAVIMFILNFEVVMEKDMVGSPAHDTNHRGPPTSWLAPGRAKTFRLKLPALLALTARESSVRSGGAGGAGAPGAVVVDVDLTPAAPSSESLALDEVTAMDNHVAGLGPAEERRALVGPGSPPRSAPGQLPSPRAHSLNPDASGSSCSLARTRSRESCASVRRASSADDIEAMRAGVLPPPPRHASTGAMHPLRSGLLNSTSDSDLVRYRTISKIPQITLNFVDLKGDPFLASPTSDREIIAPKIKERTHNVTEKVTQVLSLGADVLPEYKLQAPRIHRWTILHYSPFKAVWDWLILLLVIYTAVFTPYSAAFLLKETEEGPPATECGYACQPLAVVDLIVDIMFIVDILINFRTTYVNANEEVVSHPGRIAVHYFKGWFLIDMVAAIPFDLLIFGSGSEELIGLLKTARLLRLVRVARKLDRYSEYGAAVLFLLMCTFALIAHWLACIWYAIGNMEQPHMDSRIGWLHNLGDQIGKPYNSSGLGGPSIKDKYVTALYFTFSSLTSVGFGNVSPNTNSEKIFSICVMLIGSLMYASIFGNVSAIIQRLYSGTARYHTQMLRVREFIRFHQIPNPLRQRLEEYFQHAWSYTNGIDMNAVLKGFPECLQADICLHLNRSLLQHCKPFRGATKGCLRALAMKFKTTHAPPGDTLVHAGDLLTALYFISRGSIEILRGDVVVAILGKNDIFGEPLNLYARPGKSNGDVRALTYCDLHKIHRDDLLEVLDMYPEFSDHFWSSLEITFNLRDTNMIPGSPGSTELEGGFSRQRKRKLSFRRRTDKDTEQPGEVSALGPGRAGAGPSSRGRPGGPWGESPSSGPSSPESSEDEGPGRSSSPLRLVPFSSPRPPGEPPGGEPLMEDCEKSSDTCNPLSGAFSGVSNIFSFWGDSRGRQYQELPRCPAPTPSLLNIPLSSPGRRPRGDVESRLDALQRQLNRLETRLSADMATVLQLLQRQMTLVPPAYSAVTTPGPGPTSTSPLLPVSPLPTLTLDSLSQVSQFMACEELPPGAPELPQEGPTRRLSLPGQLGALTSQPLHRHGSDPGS
row,SMILES,"hERG current change (%, negative = inhibition) at 10uM"
1,COCCCNC(=O)Cn1ncc2ccsc2c1=O,13.6%
2,CCN1CCCC1CNC(=O)c1cc(N)ccc1OC.O.O=C(O)C(=O)O (centres unmarked),13.5%
3,O=C(COC(=O)c1ccc(S(=O)(=O)N2CCOCC2)cc1)NC1CCCCCCC1,12.2%
4,O=C(Nc1cccc(Cl)c1)c1ccc(-n2cncn2)c([N+](=O)[O-])c1,-35%
5,O=C(Nc1cccc(C(F)(F)F)c1)c1cc[n+]([O-])cc1,21.2%
6,Clc1cccc(Oc2cnc3ccccc3n2)c1,-25.8%
7,Cc1ccc(CNC(=O)Cn2cccc2C(=O)c2ccccc2C)cc1,-7.1%
8,O=C(NCCN1CCN(Cc2ccccc2)CC1)Nc1cc(Cl)cc(Cl)c1,-75.2%
9,CCCCC(=O)Nc1nnc(SCC(=O)NCC2CCCO2)s1 (centres unmarked),-24.8%
10,Cc1nn(Cc2ccccc2)c(C)c1NC(=O)CSc1nc(C2CC2)nc2c1cnn2-c1ccccc1,8.84%
11,Cc1ccc(-n2ncc3c2CC(C)(C)CC3NC(=O)CCCN2CCCC2=O)cc1 (centres unmarked),-1.21%
12,O=C(NCC(c1cccnc1)N1CCN(c2ccc(F)cc2)CC1)C1CCCCC1 (centres unmarked),-45.5%
13,O=S(=O)(NCc1ccc(Cl)cc1)NCc1ccc(Cl)cc1,12.7%
14,CCn1c(SCC(=O)N2CCCCC2C)nc2ccsc2c1=O (centres unmarked),-11.5%
15,Nc1nnnn1CC(=O)OCc1cccc(Br)c1,-13.8%
16,COc1ccc(C(=O)Nc2ccc(C(=O)NCCc3ccc(OC)c(OC)c3)cc2)cc1,30.5%
17,COC(=O)c1ccc(NC(=O)c2ccccc2N(C)S(=O)(=O)c2ccccc2)cc1,16.3%
18,Cc1c(OCC(=O)NCCN2CCOCC2)ccc2c1oc(=O)c1ccccc12,-59.6%
19,O=C(c1cccc(Cl)c1)N1CCC(C(=O)N2CCN(Cc3ccccc3)CC2)CC1,-56.2%
20,O=C(CN1CCN(CC(=O)Nc2ccccc2Cl)CC1)Nc1ccc2c(c1)OCCO2,-68.7%

row,SMILES,"hERG current change (%, negative = inhibition) at 10uM"
1,CC(C)c1ccc(/C=C(\NC(=O)c2ccccc2)C(=O)NCCN2CCOCC2)cc1,-61%
2,CN1CCc2c(sc3nc(NN)n(-c4ccc(Cl)cc4)c(=O)c23)C1,14.6%
3,O=C(CC1SC(=O)N(Cc2ccccc2)C1=O)Nc1nccs1 (centres unmarked),3.22%
4,CCOC(=O)Nc1ccc2c(c1)N(C(=O)CN(C)C)c1ccccc1CC2.Cl,-7.94%
5,Cn1c(CCC(=O)Nc2cc(S(C)(=O)=O)ccc2Cl)nc2cc(S(=O)(=O)N3CCOCC3)ccc21,-25.4%
6,O=C(O)CCC(=O)c1ccc2c(c1)OCCO2,1.89%
7,COc1cc(/C=N/NC(=O)c2ccoc2C)ccc1O,-3.54%
8,COC(=O)c1ccc(-c2nc(CN3CCC(C(=O)N4CCOCC4)CC3)c(C)o2)cc1,-7.65%
9,Cc1ccc(CNC(=O)C2CCCN2C(=O)Nc2ccccc2)cc1 (centres unmarked),-8.61%
10,COc1ccc(CN2CCN(c3ccccc3F)CC2)cc1O,-66.5%
11,CCN(CC)S(=O)(=O)c1cc(C(=O)Nc2cccnc2)ccc1Cl,-67.9%
12,Cc1cc(-c2cccs2)c2c(N)c(C(=O)c3ccc4c(c3)OCO4)sc2n1,5.2%
13,O=C(Nc1cccc(-c2cccc(Cl)c2)c1)C1CCN(Cc2ccccn2)CC1,-77.8%
14,COc1ccccc1NC(=S)N1CCC(C(=O)c2ccc(F)cc2)CC1,-22.7%
15,COc1cccc(CC2(CO)CCCN(Cc3cn(C)c4ccccc34)C2)c1 (centres unmarked),-77.9%
16,CCN(CC(=O)Nc1ccc(NC(C)=O)cc1)C(=O)C1CCCC1,-13.9%
17,O=C(NCC1CCCO1)C1CCN(S(=O)(=O)c2cc(Cl)ccc2Cl)CC1 (centres unmarked),-19%
18,O=C(NC1CCN(C(=O)Nc2ccccc2)CC1)C1CCCCC1,-7.88%
19,O=C(Nc1ccccc1N1CCCC1)c1ccc(N2CCCC2=O)cc1,-22.1%
20,Cc1ccc(-n2c(C)nn(CCOc3ccccc3)c2=O)cc1,1.54%

row,SMILES,"hERG current change (%, negative = inhibition) at 10uM"
1,Cl.O=C(c1cccc(S(=O)(=O)N2CCCC2)c1)N1CCN(Cc2ccccc2)CC1,-14.2%
2,CC(C)CC(c1nnnn1Cc1ccco1)N1CCN(C2CCCC2)CC1.Cl (centres unmarked),-38.1%
3,COc1ccc(C[C@@H]2CN3C(=NC[C@@H]3C)N2C[C@H](C)NC(=O)c2ccc(C)c(Br)c2)cc1,-74.8%
4,Nc1c(C(=O)c2ccc(Cl)cc2)sc2c1c(=O)[nH]c(=O)n2-c1ccccc1,-24.2%
5,CCCC(C)C(=O)Nc1ccccc1C(=O)OCC (centres unmarked),-4.39%
6,CCC1CCCCN1CC(=O)Nc1ccc2c(c1)OCCO2 (centres unmarked),10.6%
7,CCOC(=O)/C=C/c1cnn(-c2ccccc2)c1,3%
8,CCN(CC)CC(C)OC(=O)c1cc(OC)c(OC)c(OC)c1.Cl (centres unmarked),-11.5%
9,C=CCNC(=S)N/N=C(\C)c1ccc(-n2ccnc2)cc1,-43%
10,C/C=C/c1ccc(OCC(O)CN2CCCCCCC2)c(OC)c1 (centres unmarked),-35.4%
11,c1ccc(-c2noc(-c3ccc4ccccc4c3)n2)cc1,11.9%
12,O=C(NCCN1CCOCC1)/C(=C/c1ccco1)NC(=O)c1ccccc1,-5.48%
13,COc1ccc(S(=O)(=O)N2CCOc3ccccc32)cc1,-1.55%
14,CCOc1cc2sc(N3CCC(C(=O)NCCCN4CCCC4=O)CC3)nc2cc1Br,-60.5%
15,CC(C)N1CCC(N2CCN(Cc3cc4c(cc3Cl)OCO4)CC2CCO)CC1 (centres unmarked),-18.5%
16,COc1ccc(-c2nc(CN3CCC(C(=O)NCC4CCCO4)CC3)c(C)o2)cc1OC (centres unmarked),-20.9%
17,Oc1c(-c2cc(-c3ccco3)[nH]n2)ccc2ccccc12,13.7%
18,Brc1cccc(-c2nnc3n2CCC3)c1,2.98%
19,Cc1ccc(S(=O)(=O)Nc2ccnc3ccccc23)cc1,-4.28%
